# Source: PubChem (National Center for Advancing Translational Sciences (NCATS))
# FLuc counter: inhibits or activates purified firefly luciferase, miR-21 counter-screen | AID 588342 | purified FLuc, Km substrates, luminescence inhibition | 6.9% of 360,000 active | Potency, µM (titrated, usually from 57.5 µM), for inactives: at the highest dose activity change, negative = inhibition, actives largely listed as inhibitors | P08659;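 note: plate controls were vehicle for no effect and reference inhibitor for full effect; nearly all actives have a fitted effect of over 55% in size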
# Target sequence (P08659 whole entry, looked up): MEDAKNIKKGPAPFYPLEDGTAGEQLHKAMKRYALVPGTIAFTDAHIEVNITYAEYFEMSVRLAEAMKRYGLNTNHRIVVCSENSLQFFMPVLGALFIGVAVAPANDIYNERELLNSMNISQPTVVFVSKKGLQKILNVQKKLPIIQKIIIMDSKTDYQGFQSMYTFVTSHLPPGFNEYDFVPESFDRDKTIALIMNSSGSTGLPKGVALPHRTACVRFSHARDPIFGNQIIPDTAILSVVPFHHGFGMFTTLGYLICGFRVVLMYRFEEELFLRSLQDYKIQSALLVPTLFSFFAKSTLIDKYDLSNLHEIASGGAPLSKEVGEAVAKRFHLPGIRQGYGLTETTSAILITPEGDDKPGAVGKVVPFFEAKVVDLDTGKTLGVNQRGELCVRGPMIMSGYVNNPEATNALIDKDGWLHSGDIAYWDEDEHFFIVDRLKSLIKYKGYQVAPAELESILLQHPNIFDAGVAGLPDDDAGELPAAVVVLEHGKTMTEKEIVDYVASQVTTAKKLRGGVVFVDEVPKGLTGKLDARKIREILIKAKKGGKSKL
#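 Purified P. pyralis luciferase (10nM final) with 10uM D-luciferin and 10uM ATP (Km levels) in 50mM Tris acetate pH 7.5, 10mM Mg acetate, 0.01% Tween-20, 0.05% BSA; qHTS 6-point titration, ~60 µM downward; luminescence read.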
# ELG1 DNA repair: blocks ELG1-dependent DNA repair in HEK293T cells; Potency, µM (series often up to 46.1 µM), for inactives: at the highest dose activity change, negative = inhibition, usual class: inhibitors; AID 504467; HEK293T ELG1-luciferase reporter, luminescence, 16 h; DNA damage induced by 5-fluorouridine; 2.3% of 330,000 active; note: % is set by controls: 0 for no effect and ±100 for the full control effect; nearly all actives have a fitted effect of over 55% in size
#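 5-Fluorouridine DNA damage + compound/DMSO, 2,000 cells/well, 16 h, 37 °C/5% CO2. ONE-Glo, 30 min RT, luminescence. Readout = decrease in reporter signal.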
# SMN2 splice up: SMN2 splice variant enhancement | Potency, µM (top dose mostly 46.1 µM), for inactives: top-dose activity change, positive = activation, most hits filed as activators | 2.8% of 210,000 active | HEK293 SMN2-luciferase splicing reporter, luminescence, 30-36 h; note: % of control where 0% means no effect; nearly all actives have a fitted effect of over 55% in size
#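 qHTS luciferase splicing reporter: luminescence rises when SMN2 exon 7 is included in transfected HEK293 cells. Compound exposure lasted 30-36 h at 37C, with 4.5 mM final sodium butyrate as control, followed by a ONE-Glo read.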
# ELG1 genotox: induces genotoxicity in HEK293T cells with luciferase-tagged ELG1; HEK293T ELG1-luciferase reporter, luminescence, 16 h; Potency, µM (top dose mostly 46 µM), for inactives: top-dose activity change, positive = activation, usual class: activators; 1.3% of 330,000 active; AID 504466; note: % of control where 0% means no effect; nearly all actives have a fitted effect of over 60% in size
#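 Luminescence read-out: rising ELG1-luciferase signal, reflecting elevated ELG1 protein under genetic stress, flags genotoxic compounds. Cells were treated for 16 hr at 37 °C before ONE-Glo detection.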
# NPC1 promoter act: NPC1 promoter activation | AID 485313 | Potency, µM (titrated, usually from 9.22 µM), for inactives: at the top dose activation, hits mostly activators | 2.4% of 320,000 active | Huh7 NPC1 promoter luciferase reporter, 24 h; note: % of control where 0% means no effect; nearly all actives have a fitted effect of over 60% in size
#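 NPC1 promoter–luciferase Huh7 cells; 24 h compound; luminescence.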
# Rab9 promoter act: activators of Rab9 promoter; Huh7 Rab9 promoter-luciferase reporter, luminescence, 24 h; Potency, µM (titrated, usually from 9.22 µM), for inactives: at the highest dose activation, negative = inhibition, most hits filed as activators; 2.8% of 320,000 active; note: % of control where 0% means no effect; nearly all actives have a fitted effect of over 60% in size
#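 Rab9 promoter-driven luciferase in stably transfected Huh7 cells; 1500 cells/well rested 2 h, exposed to compound in DMSO for 24 h at 37 °C, 5% CO2. Luminescence read 10 min after adding luciferase reagent at ambient temperature.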
# Active calls of the source: *; ? = inconclusive; / = not tested or not shown; [ ] = another dose, or the depositor's remark. The list is not random: actives were taken first. Their share in the collection is about 9.2%. Calls come from the whole dose curve; as a rule, active = well fitted curve in the direction sought with a large enough effect; inconclusive = small, poorly fitted or top-dose-only effect, or another doubt; inactive = no such curve, though single readings can be large; an effect the other way counts as inactive or inconclusive. Potency is the fitted concentration of half-maximal effect.
SMILES,FLuc counter,ELG1 DNA repair,SMN2 splice up,ELG1 genotox,NPC1 promoter act,Rab9 promoter act
COc1ccc(-c2nn(C)c3sc(C(=O)Nc4cccc(F)c4)cc23)cc1OC,-16%,/,/,/,/,/
COc1ccc(NC(=O)Cn2c(SCc3ccc(C)cc3)nc3cccnc32)c(OC)c1,1.9µM*,/,/,/,/,/
CCC(C(=O)Nc1cccnc1Cl)c1ccccc1 (stereo unspecified),-1%,-18%,/,0%,5%,2%
Cc1ccc(-c2nc3sc4c(c3c(=O)n2N)CCCC4)cc1,2.1µM*,?,11µM*,?,1.3µM*,0.63µM*
COc1ccc(C(O)c2nccc3cc(OC)c(OC)cc23)cc1OC (stereo unspecified),4%,?,/,-9%,-10%,-17%
C[C@@H](C(=O)Nc1ccc2ccccc2c1)[C@H]1C[C@]1(C)[C@H](NC(=O)Oc1ccc(F)cc1)c1ccccc1,/,/,-10%,/,/,/
CC(C)CC(=O)Nc1ccc(-c2cn3ccsc3n2)cc1,1.2µM*,?,10µM*,1.2µM*,1.4µM*,0.56µM*
CC(/C=N/NC(=O)c1nnn(-c2nonc2N)c1C)=C\c1ccccc1,?,3%,/,?,28%,26%
O=[N+]([O-])c1ccc(NS(=O)(=O)c2cccc3cccnc23)cc1,-1%,-4%,/,1%,-2%,7%
O=S(=O)(Nc1ccc(O)c2ccccc12)c1ccc(Br)cc1,-9%,23µM*,/,-27%,-5%,0%
Cc1ccccc1C(=O)N1CCN(CCNC(=O)C(=O)Nc2ccc(Br)cc2)CC1,-3%,21µM*,/,-17%,-7%,-4%
O=C(NCCCO)c1cc2c(cn1)[nH]c1ccccc12,17µM*,?,/,14%,28%,?
Cc1ccc(Nc2nnc(SC(C)C(=O)NCC3CCCO3)s2)cc1C (stereo unspecified),15µM*,?,/,-2%,0%,-1%
CC(C)(C)C(=O)Nc1nnc(SCc2ccc(F)cc2)s1,?,?,-18%,?,17%,18%
O=CC(=O)c1ccccc1,0%,?,7%,10%,5%,1%
Cc1cccc(N2CCN(C(=O)C3CCN(S(=O)(=O)Cc4ccccc4)CC3)CC2)c1C,0%,/,/,/,/,/
C=CCNC(=O)c1cc(-c2ccc(Br)cc2)on1,?,?,11µM*,?,1.3µM*,0.79µM*
CCOC(=O)CC(NC(=O)Cc1cccs1)c1ccccc1Cl (stereo unspecified),1%,-21%,/,-5%,1%,-5%
O=C(Nc1ccc2oc(-c3ccncc3)nc2c1)c1ccccc1,0%,-4%,-16%,2%,-4%,-2%
CC(C)(C)c1ccc(-c2nc(C#N)c(NCc3cccnc3)o2)cc1,11µM*,12%,-18%,?,10%,?
NC(=O)CSc1nnc2n(N)c(=O)c3ccccc3n12,-2%,-4%,/,0%,-2%,1%[1.84 µM]
Cc1ccc(C)c(Nc2nc(N)c3ccccc3n2)c1,4.8µM*,?,14µM*,?,2.5µM*,2.5µM*
Nc1c(C(=O)Nc2ccc3c(c2)OCCO3)nnn1Cc1ccc(Br)cc1,?,?,/,?,1.6µM*,1.1µM*
COC(=O)c1noc(-c2ccc(C)cc2)n1,11µM*,?,14%,2%,-1%,-5%
Cc1ccc(C)n1-c1ccc(C(=O)Nc2ccccc2)cc1,9.5µM*,-6%,13µM*,?,28%,?
SMILES,FLuc counter,ELG1 DNA repair,SMN2 splice up,ELG1 genotox,NPC1 promoter act,Rab9 promoter act
C[C@H]1C2=C3C(C[C@H]4C(=O)N(c5ccccc5)C(=O)[C@H]4[C@H]3[C@@]3(Cc4ccccc4)C(=NCCc4c[nH]c5ccccc45)OC(=O)N3C2=O)[C@H]2C(=O)N(c3ccccc3)C(=O)[C@H]21 (stereo partly specified),/,/,-2%,/,/,/
COc1ccc(C2NC(=O)CS2)cc1OC (stereo unspecified),0%,7%,11%,3%,-2%,0%
CCOC(=O)c1c(C)[nH]c(C)c1S(=O)(=O)N1CCC(C(=O)N2CCN(c3ccccc3)CC2)CC1,4%,/,/,/,/,/
CCNc1nc(NCC)n2c(SCC(=O)Nc3ccc(OC(F)F)cc3)nnc2n1,-1%,0%,/,1%,-1%,-3%
CC(C)(C)Cc1nnc(NC(=O)c2ccc3c(c2)OCO3)s1,?,?,/,?,2.2µM*,2.2µM*
CCN(CC(=O)O)CC(=O)O,/,/,-1%[9.22 µM],/,/,/
COc1ccc(N2CC(C(=O)N/N=C/c3ccc(C)cc3)CC2=O)cc1 (stereo unspecified),-1%,-10%,-22%,2%,-30%,-30%
COc1cccc(/C=C/c2ccc3cccc(O)c3n2)c1OC,2.7µM*,?,/,18µM*,3.5µM*,?
CC(C)(C)C1(O)CC(C(F)(F)F)=NN1C(=O)Cc1ccc([N+](=O)[O-])cc1 (stereo unspecified),-18%,-26%,-47%,-12%,-3%,-3%
Cc1cccc(C)c1NC(=O)c1cccc2c1-c1ccccc1C2=O,0%,20%,16%,4%,-1%,-6%
Cc1cc(/C(N)=N/OC(=O)c2cccc(Cl)c2)no1,6.7µM*,?,/,?,2%,15%
Nc1ccc(C(=O)N/N=C/c2cn(Cc3ccc(F)cc3)c3ccccc23)cc1,?,-7%,/,0%,0%,3%
COC(=O)c1cccc(NC(=O)c2ccc3c(c2)C(=O)N(C(C)(C)C)C3=O)c1,2.7µM*,0%,/,2%,?,?
CCCNC(=O)c1onc(CSc2ccc(F)cc2)c1C(=O)NCCOC,-1%,1%,/,1%,-1%,1%
COc1ccc(C2CC(c3ccc4ccccc4c3)=NN2C(=O)COC(=O)C2CCC(=O)N2)cc1 (stereo unspecified),24µM*,?,14µM*,?,1.6µM*,1.1µM*
CCOc1ccc(NC(=O)Nc2cc(C)ccc2F)cc1,2.4µM*,?,16µM*,5.6µM*,3.2µM*,1.1µM*
CCOC(=O)Nc1ccc2c(c1)OCO2,?,?,10%,?,?,?
COc1cc(CCNC(=O)c2ccc3c(c2)c(C)c(C)n3Cc2cccc(C)c2)cc(OC)c1OC,-12%,/,/,/,/,/
CCOc1ccc2nc(N3CCN(C(=O)c4ccco4)CC3)sc2c1,21µM*,/,/,/,/,/
O=C(Cc1ccccc1)N[C@@H]1c2ccccc2CC[C@@H]1OCc1ccccc1,/,?,/,1%,/,/
Cc1ccc(O)c(NC(=O)c2onc(C)c2Cl)c1,17µM*,?,/,?,18%,-6%
